# Measured values taken from ChEMBL document CHEMBL1961873, “Compounds: GSK PKIS; Assays: Nanosyn kinase panel” (2012).
# How the values were obtained:
# [1] = biological target: T1, Inhibitor of nuclear factor kappa-B kinase subunit epsilon (Homo sapiens) (UniProt Q14164); settings: at 1 µM;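 also: reported values are averaged percent inhibition figures against human IKKε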
# T1 sequence (whole entry): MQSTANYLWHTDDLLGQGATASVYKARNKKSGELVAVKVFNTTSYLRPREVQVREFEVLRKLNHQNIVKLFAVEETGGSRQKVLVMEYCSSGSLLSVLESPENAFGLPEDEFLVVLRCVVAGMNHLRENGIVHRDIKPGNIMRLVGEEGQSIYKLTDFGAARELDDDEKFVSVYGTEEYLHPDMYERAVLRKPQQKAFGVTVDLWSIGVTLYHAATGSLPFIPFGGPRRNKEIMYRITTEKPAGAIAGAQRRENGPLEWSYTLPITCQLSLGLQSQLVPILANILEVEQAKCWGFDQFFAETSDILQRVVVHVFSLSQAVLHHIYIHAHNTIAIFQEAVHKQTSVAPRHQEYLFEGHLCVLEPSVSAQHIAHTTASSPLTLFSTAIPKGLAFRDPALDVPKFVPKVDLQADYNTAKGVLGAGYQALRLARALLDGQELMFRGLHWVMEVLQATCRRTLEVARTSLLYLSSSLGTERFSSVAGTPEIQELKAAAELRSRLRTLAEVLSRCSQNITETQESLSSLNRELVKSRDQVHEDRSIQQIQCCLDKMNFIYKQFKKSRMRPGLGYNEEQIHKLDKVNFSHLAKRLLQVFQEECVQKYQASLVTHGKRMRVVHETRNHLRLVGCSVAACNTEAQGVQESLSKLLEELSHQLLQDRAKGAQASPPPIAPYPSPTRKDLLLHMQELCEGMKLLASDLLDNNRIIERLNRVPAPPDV
# [2] = biological target: T2, Serine/threonine-protein kinase Nek1 (Homo sapiens) (UniProt Q96PY6); settings: at 0.1 µM
# T2 sequence (whole entry): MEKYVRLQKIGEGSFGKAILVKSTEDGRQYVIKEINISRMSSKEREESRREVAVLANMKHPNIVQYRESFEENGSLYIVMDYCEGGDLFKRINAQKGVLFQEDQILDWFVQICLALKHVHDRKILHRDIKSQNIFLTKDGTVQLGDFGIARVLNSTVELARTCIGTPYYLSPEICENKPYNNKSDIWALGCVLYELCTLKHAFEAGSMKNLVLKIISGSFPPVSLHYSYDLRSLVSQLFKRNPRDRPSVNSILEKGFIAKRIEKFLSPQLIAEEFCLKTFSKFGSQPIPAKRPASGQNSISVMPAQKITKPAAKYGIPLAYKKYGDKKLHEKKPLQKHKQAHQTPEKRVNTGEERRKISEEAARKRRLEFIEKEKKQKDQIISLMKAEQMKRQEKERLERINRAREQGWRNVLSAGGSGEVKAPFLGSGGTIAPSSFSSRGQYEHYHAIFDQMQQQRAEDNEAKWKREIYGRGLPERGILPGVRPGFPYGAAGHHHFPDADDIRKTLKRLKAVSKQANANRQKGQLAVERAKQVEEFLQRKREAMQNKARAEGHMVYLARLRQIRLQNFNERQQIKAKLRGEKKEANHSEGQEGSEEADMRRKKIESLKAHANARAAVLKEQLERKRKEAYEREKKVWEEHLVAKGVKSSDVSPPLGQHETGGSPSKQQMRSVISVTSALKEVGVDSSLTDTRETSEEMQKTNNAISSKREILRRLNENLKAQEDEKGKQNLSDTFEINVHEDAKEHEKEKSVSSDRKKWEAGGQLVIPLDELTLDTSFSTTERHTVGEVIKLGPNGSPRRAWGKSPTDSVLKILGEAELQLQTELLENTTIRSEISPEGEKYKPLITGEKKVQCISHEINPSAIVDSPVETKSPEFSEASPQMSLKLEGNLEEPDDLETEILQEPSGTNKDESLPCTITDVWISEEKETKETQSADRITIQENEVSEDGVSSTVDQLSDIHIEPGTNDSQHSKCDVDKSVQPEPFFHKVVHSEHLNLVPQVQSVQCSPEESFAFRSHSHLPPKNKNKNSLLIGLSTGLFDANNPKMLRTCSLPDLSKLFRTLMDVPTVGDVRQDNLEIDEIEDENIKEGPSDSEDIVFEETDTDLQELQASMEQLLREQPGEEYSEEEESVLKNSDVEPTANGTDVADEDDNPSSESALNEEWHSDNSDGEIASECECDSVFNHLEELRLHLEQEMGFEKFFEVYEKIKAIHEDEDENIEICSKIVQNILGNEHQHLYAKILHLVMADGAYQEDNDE
# [3] = biological target: T2, Serine/threonine-protein kinase Nek1 (Homo sapiens); settings: at 1 µM
# [4] = biological target: T3, Serine/threonine-protein kinase Nek2 (Homo sapiens) (UniProt P51955); settings: at 0.1 µM
# T3 sequence (whole entry): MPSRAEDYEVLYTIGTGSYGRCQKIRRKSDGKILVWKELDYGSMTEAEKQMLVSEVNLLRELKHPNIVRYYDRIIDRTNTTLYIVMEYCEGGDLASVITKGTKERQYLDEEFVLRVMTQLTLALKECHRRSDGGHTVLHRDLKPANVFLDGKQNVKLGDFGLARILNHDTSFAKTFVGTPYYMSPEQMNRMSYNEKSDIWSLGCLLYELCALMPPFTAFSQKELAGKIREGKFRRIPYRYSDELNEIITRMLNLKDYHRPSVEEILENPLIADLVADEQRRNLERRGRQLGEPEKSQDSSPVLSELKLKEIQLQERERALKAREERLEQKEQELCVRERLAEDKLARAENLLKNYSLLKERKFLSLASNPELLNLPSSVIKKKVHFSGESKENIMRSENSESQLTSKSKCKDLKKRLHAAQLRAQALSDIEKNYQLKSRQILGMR
# [5] = biological target: T3, Serine/threonine-protein kinase Nek2 (Homo sapiens); settings: at 1 µM
# [6] = biological target: Serine/threonine-protein kinase Nek6 (Homo sapiens) (UniProt Q9HC98); settings: at 0.1 µM
# Chain of Serine/threonine-protein kinase Nek6 (Homo sapiens) (Q9HC98 whole entry): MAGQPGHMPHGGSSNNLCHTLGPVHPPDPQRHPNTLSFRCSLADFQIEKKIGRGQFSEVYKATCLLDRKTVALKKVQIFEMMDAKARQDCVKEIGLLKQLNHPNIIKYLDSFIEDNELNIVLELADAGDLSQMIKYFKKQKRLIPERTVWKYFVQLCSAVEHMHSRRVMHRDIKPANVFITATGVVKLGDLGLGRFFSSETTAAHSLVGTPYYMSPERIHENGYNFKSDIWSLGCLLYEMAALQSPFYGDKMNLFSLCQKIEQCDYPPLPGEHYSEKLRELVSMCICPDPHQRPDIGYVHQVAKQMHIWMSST
# [7] = biological target: Serine/threonine-protein kinase Nek6 (Homo sapiens) (UniProt Q9HC98); settings: at 1 µM
# [8] = biological target: Serine/threonine-protein kinase Nek7 (Homo sapiens) (UniProt Q8TDX7); settings: at 1 µM
# Chain of Serine/threonine-protein kinase Nek7 (Homo sapiens) (Q8TDX7 whole entry, looked up): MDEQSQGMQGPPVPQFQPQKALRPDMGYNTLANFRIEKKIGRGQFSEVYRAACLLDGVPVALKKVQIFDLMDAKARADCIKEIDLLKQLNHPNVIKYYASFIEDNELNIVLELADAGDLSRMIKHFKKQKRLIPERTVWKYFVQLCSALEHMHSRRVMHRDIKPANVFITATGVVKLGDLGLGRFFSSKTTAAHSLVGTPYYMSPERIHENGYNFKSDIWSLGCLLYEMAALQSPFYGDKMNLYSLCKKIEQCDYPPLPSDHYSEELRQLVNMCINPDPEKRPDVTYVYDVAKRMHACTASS
# [9] = biological target: T4, Serine/threonine-protein kinase Nek9 (Homo sapiens) (UniProt Q8TD19); settings: at 0.1 µM
# T4 sequence (whole entry): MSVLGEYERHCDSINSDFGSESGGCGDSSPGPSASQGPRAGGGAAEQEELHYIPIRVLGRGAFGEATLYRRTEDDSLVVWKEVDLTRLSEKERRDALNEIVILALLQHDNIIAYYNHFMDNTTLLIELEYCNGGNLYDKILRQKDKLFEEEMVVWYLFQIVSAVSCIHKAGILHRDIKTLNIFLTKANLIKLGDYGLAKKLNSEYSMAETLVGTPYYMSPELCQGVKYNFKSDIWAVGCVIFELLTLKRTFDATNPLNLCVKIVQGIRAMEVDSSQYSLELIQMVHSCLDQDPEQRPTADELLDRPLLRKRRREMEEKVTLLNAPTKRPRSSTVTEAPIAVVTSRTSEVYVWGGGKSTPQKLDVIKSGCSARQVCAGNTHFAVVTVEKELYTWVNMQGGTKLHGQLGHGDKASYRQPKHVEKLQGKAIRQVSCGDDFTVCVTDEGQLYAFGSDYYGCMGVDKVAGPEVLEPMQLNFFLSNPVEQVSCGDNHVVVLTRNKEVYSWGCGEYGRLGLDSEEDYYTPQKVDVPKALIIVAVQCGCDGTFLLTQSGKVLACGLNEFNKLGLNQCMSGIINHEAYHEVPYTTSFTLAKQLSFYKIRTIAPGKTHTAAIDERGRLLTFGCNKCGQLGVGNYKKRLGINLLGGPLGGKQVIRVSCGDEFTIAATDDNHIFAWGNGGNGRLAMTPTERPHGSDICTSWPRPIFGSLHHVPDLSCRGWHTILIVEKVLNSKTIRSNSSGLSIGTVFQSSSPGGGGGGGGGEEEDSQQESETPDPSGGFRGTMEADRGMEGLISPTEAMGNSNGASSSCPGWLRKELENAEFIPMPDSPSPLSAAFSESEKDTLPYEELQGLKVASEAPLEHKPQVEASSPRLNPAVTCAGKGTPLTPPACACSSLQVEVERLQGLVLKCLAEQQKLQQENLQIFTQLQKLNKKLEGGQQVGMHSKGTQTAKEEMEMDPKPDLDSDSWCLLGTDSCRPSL
# [10] = biological target: T4, Serine/threonine-protein kinase Nek9 (Homo sapiens); settings: at 1 µM
# [11] = biological target: Serine/threonine-protein kinase PLK1 (Homo sapiens) (UniProt P53350); settings: at 0.1 µM
# Chain of Serine/threonine-protein kinase PLK1 (Homo sapiens) (P53350 whole entry): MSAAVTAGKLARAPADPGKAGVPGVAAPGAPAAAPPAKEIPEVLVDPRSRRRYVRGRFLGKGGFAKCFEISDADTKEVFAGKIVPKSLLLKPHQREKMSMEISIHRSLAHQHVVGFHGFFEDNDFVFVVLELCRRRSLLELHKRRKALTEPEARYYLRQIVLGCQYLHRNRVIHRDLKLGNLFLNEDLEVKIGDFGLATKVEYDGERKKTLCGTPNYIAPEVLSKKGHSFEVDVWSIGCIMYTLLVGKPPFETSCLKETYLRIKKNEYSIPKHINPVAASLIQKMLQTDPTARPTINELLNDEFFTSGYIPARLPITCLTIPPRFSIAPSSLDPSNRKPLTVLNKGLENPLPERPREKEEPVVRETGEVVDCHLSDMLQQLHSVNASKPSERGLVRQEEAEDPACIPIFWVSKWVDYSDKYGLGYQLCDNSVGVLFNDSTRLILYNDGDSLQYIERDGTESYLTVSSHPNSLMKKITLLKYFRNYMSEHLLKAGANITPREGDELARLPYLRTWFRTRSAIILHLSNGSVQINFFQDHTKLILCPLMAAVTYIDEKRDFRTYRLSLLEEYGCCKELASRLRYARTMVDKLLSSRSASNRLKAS
# [12] = biological target: Serine/threonine-protein kinase PLK1 (Homo sapiens) (UniProt P53350); settings: at 1 µM
# [13] = biological target: T5, Dual specificity protein kinase TTK (Homo sapiens) (UniProt P33981); settings: at 0.1 µM
# T5 sequence (whole entry): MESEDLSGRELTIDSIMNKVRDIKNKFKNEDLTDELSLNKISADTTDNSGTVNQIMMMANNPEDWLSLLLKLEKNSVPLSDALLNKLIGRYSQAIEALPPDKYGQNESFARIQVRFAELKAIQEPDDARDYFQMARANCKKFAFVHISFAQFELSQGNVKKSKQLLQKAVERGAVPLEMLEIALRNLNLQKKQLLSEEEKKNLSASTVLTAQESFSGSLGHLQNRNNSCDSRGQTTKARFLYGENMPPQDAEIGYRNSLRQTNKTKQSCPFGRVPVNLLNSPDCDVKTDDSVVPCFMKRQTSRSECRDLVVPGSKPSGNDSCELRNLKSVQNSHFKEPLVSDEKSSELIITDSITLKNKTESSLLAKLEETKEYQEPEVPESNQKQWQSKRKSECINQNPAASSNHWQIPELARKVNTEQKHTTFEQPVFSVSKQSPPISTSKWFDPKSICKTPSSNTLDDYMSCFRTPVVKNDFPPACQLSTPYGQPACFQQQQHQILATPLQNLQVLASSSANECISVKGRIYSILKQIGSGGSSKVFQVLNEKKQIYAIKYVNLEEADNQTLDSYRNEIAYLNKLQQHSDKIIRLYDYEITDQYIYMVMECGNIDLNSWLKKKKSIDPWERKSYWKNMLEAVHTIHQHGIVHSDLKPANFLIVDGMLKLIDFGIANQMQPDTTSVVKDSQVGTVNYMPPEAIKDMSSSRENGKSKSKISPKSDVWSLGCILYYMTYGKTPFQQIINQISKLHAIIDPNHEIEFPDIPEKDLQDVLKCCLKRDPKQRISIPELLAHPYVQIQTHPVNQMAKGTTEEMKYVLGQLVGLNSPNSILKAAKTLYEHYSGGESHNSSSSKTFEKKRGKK
# [14] = test system: T6, Receptor-type tyrosine-protein kinase FLT3 (Homo sapiens), P36888 [D835Y]; settings: at 1 µM
# T6 sequence (whole entry): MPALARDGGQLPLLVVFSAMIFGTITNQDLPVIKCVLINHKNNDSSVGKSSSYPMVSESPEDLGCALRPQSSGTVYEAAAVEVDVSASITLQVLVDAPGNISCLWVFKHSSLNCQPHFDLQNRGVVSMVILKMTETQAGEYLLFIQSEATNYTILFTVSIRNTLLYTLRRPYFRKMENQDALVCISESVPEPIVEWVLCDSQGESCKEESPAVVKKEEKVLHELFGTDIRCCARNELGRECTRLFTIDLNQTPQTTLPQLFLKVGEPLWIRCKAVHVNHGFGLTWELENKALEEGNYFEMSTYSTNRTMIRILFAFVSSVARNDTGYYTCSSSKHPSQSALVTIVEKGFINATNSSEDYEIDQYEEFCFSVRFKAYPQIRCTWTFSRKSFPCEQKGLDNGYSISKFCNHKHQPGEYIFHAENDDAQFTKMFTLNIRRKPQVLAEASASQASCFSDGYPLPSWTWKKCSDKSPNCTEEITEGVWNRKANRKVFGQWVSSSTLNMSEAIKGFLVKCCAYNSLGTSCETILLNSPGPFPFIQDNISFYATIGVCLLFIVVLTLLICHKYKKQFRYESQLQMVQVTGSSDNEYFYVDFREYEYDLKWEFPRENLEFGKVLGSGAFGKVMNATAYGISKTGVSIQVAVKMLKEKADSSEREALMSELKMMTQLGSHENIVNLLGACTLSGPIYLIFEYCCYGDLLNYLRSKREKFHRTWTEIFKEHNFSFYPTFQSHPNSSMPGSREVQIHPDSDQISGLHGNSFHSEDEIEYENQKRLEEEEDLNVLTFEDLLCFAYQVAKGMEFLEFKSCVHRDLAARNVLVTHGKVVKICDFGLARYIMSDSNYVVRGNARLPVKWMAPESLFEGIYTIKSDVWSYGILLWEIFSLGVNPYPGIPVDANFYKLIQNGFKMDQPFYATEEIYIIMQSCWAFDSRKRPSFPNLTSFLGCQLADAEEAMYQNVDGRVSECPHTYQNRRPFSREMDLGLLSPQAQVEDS
# [15] = biological target: Vascular endothelial growth factor receptor 3 (Homo sapiens) (UniProt P35916); settings: at 0.1 µM
# Chain of Vascular endothelial growth factor receptor 3 (Homo sapiens) (P35916 whole entry): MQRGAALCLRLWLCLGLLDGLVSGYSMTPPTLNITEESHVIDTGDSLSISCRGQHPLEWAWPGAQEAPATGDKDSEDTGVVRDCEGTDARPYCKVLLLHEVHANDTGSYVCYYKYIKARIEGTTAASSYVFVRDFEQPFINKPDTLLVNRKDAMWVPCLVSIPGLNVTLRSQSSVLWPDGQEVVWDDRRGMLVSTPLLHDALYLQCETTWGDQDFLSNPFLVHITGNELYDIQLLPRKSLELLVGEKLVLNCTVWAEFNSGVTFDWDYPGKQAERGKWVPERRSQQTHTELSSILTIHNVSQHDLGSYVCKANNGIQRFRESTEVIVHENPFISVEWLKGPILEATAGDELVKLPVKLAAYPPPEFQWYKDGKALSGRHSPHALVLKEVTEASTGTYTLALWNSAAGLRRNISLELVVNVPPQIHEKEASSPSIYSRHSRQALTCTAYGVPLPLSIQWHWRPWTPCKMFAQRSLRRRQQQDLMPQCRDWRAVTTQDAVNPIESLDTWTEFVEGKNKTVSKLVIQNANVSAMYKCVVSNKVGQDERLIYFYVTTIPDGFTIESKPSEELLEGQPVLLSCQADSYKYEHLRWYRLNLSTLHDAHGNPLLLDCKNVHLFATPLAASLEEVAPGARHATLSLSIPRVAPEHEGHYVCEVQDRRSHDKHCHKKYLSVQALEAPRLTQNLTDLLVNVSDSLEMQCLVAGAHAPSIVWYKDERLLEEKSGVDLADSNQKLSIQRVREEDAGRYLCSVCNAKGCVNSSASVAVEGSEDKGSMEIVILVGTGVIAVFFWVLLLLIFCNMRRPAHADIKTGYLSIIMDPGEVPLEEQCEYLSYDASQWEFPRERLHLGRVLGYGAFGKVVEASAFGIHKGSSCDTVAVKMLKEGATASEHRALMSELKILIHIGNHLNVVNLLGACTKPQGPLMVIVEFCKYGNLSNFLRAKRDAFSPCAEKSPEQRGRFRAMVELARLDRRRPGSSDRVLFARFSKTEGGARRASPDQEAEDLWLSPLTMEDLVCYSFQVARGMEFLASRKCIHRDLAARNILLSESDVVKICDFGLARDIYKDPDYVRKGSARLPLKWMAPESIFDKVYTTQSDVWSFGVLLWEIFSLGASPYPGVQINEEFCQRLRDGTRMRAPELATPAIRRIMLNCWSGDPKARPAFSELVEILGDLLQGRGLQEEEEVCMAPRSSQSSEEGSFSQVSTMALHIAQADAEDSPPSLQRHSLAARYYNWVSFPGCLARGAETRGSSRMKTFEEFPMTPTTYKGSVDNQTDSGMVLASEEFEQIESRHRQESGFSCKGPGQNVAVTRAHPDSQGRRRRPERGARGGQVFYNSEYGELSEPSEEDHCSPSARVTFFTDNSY
# [16] = biological target: Vascular endothelial growth factor receptor 3 (Homo sapiens) (UniProt P35916); settings: at 1 µM
# [17] = biological target: Macrophage colony-stimulating factor 1 receptor (Homo sapiens) (UniProt P07333); settings: at 0.1 µM
# Chain of Macrophage colony-stimulating factor 1 receptor (Homo sapiens) (P07333 whole entry): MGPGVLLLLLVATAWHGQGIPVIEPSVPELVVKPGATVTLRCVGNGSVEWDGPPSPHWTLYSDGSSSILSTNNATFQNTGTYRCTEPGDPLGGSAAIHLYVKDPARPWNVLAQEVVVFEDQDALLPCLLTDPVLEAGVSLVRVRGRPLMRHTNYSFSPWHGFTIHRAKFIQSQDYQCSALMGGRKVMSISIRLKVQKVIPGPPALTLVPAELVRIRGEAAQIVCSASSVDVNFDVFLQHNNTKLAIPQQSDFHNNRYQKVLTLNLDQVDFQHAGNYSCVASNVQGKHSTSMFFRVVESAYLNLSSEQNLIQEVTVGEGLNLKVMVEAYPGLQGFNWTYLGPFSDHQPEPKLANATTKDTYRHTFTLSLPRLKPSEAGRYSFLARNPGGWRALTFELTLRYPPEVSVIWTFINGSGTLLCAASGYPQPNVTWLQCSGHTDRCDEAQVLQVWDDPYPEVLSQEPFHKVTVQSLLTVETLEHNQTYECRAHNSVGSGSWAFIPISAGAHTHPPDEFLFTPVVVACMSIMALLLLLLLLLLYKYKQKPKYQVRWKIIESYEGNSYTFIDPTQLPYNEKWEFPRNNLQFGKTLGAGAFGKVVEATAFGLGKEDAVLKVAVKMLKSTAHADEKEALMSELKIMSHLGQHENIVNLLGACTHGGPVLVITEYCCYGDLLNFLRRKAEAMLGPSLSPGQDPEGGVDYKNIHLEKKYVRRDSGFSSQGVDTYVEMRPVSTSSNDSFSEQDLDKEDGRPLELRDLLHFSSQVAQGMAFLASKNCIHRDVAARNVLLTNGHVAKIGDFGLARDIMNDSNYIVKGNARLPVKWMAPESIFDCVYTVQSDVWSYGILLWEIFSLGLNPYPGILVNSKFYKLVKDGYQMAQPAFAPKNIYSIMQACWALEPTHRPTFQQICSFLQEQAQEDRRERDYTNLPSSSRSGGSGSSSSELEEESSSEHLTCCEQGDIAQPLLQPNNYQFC
# [18] = biological target: Macrophage colony-stimulating factor 1 receptor (Homo sapiens) (UniProt P07333); settings: at 1 µM
# [19] = biological target: Tyrosine-protein kinase Fyn (Homo sapiens) (UniProt P06241); settings: at 0.1 µM
# Chain of Tyrosine-protein kinase Fyn (Homo sapiens) (P06241 2-537 limits assumed): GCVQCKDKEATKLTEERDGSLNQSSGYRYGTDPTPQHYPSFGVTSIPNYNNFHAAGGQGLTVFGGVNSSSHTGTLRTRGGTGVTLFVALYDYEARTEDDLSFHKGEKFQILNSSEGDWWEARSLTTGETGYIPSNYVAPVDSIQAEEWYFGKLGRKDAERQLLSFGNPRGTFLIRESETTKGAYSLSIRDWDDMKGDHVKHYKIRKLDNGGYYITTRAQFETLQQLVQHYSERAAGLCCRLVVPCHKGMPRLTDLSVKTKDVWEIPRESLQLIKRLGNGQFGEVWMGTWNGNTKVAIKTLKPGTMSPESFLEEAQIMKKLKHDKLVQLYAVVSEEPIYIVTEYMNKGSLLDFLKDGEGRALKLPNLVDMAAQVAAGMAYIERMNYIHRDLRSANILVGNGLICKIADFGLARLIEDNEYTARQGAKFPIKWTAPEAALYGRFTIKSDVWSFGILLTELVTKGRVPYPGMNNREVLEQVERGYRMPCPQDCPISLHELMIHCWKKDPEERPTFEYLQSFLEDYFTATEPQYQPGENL
# [20] = biological target: Serine/threonine-protein kinase Nek7 (Homo sapiens) (UniProt Q8TDX7); settings: at 0.1 µM
Compound,inhibition [1],inhibition [2],inhibition [3],inhibition [4],inhibition [5],inhibition [6],inhibition [7],inhibition [8],inhibition [9],inhibition [10],inhibition [11],inhibition [12],inhibition [13],inhibition [14],inhibition [15],inhibition [16],inhibition [17],inhibition [18],inhibition [19],inhibition [20]
Cc1cc(-c2ccco2)cc(C)c1/C=C/c1cncc(-c2nn[nH]n2)c1,3.83%,1.34%,1.67%,1.03%,1.44%,0.53%,-0.1%,0.89%,3.25%,1.42%,1.22%,0.57%,4.5%,-2.85%,1.37%,2.25%,-0.94%,2.32%,1.3%,
CCn1c(-c2nonc2N)nc2c(C#CC(C)(C)O)ncc(OCC3CCNCC3)c21,99.1%,2.19%,3.24%,3.86%,3.71%,3.46%,4.94%,3.34%,5.3%,8.54%,4.55%,3.24%,9.22%,0.35%,-2.47%,34.8%,1.63%,1.19%,-4.47%,3.99%
CCn1c(-c2nonc2N)nc2c(C#CCN)ncc(OCCCN)c21,2.04%,-2.66%,-3.17%,-4.61%,-4.57%,-0.99%,-1.85%,-9.67%,,-9.04%,-5.66%,-6.34%,-4.74%,7.13%,-2.4%,1.59%,-1.23%,0.9%,0.54%,-5.43%
NS(=O)(=O)c1ccc(-c2ccc3c(NC(=O)C4CC4)n[nH]c3c2)cc1,3.02%,1.11%,1.6%,3.54%,2.84%,1.03%,0.35%,1.74%,5.05%,3.68%,2.16%,2.23%,2.82%,8.24%,0.96%,1.51%,0.18%,1.78%,1.45%,2.6%
